Reference: article PMC5540273 (PLoS ONE, 2017)

Assays:
Details in all cases: concentration: 1 μM, replicates: in singlicate; n = 1
[1] = tested on: T1, MLK1
T1 construct: gene MAP3K9

[2] = tested on: MLK2
[3] = tested on: MLK3
[4] = tested on: MRCKA
[5] = tested on: T2, MRCKB
T2 construct: gene CDC42BPB

[6] = tested on: MST1R
[7] = tested on: T3, MST1
T3 construct: gene STK4

[8] = tested on: T4, MST2
T4 construct: gene STK3

[9] = tested on: T5, MST3
T5 construct: gene STK24

[10] = tested on: MST4
[11] = tested on: MTOR
[12] = tested on: MUSK
[13] = tested on: MYLK2
[14] = tested on: MYLK4
[15] = tested on: MYLK
[16] = tested on: MYO3A
[17] = tested on: MYO3B
[18] = tested on: T6, NDR1
T6 construct: gene STK38

[19] = tested on: NDR2
[20] = tested on: NEK10
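Further: KINOMEscan kinase panel screen.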

| Compound | %Inh [1] | %Inh [2] | %Inh [3] | %Inh [4] | %Inh [5] | %Inh [6] | %Inh [7] | %Inh [8] | %Inh [9] | %Inh [10] | %Inh [11] | %Inh [12] | %Inh [13] | %Inh [14] | %Inh [15] | %Inh [16] | %Inh [17] | %Inh [18] | %Inh [19] | %Inh [20] |
| --- | --- | --- | --- | --- | --- | --- | --- | --- | --- | --- | --- | --- | --- | --- | --- | --- | --- | --- | --- | --- |
| c1ccc(Oc2ccc(Nc3ccnc4cc(-c5ccc(CN6CCCCC6)o5)ccc34)cc2)nc1 [GW567143] | 2% | 14% | 0% | 13% | 0% | 29% | 20% | 0% | 4% | 0% | 2% | 24% | 0% | 0% | 0% | 0% | 14% | 0% | 0% | 1% |
| COc1ccc(C)c(Nc2ccnc(Nc3ccc(-c4cnc[nH]4)cc3)n2)c1.Cl [GW784041] | 30% | 12% | 0% | 20% | 5% | 0% | 23% | 38% | 17% | 0% | 0% | 0% | 7% | 0% | 18% | 11% | 27% | 22% | 0% | 0% |
| CN(c1ccc(NC(=O)N2CCN(CCCN3CCOCC3)CC2)cc1)c1ccnc(Nc2ccc(CS(C)(=O)=O)cc2)n1.Cl [GW830899] | 13% | 29% | 1% | 19% | 15% | 0% | 0% | 0% | 0% | 0% | 0% | 12% | 9% | 1% | 0% | 0% | 0% | 3% | 0% | 0% |
| CN(c1ccc2c(c1)nc(NCc1ccccc1)n2C)c1ccnc(Nc2ccc(CS(C)(=O)=O)cc2)n1.Cl [GW811603] | 12% | 17% | 2% | 11% | 0% | 23% | 24% | 2% | 0% | 0% | 10% | 36% | 26% | 0% | 8% | 5% | 19% | 8% | 0% | 17% |
| COc1cc(Nc2ccnc3cc(-c4ccncc4)ccc23)cc(OC)c1OC.Cl [GW494610] | 2% | 27% | 21% | 0% | 4% | 41% | 9% | 0% | 0% | 0% | 20% | 10% | 13% | 0% | 84% | 19% | 6% | 17% | 0% | 0% |
| O=C(Nc1n[nH]c2cc(-c3cccs3)ccc12)C1CC1 [SB-731284] | 0% | 27% | 0% | 0% | 0% | 0% | 10% | 0% | 7% | 39% | 42% | 0% | 87% | 24% | 52% | 0% | 0% | 27% | 0% | 27% |
| COC(=O)Nc1nc2ccc(Oc3ccc(NC(=O)Nc4cc(C(F)(F)F)ccc4F)cc3)cc2[nH]1.Cl [GW654607] | 2% | 21% | 1% | 15% | 0% | 61% | 6% | 0% | 6% | 8% | 34% | 99.6% | 33% | 0% | 10% | 0% | 0% | 29% | 0% | 21% |
| N#Cc1cnc2cc(-c3cnc(CNCCN4CCOCC4)s3)ccc2c1Nc1ccc(Oc2ccccc2)cc1 [GW664114] | 78% | 17% | 83% | 9% | 0% | 86% | 20% | 12% | 34% | 18% | 12% | 3% | 0% | 13% | 6% | 55% | 48% | 14% | 0% | 4% |
| CN(C)CCNS(=O)(=O)c1ccc(-c2ccnc3[nH]ccc23)cc1 [GSK977620] | 3% | 24% | 0% | 4% | 46% | 27% | 17% | 9% | 0% | 0% | 17% | 23% | 35% | 99.5% | 28% | 0% | 0% | 29% | 15% | 17% |
